# Source: PubChem BioAssay (Tox21)
# Where “and” joins values, the source holds several entries; their conditions need not be identical. Identical values can stand only once. Inconclusive results are not listed. A call without a number means that no potency is given here. Some compounds were tested as several samples or in several runs, with calls that do not always agree. Calls of active or inactive are those of the source. The call rests on the fitted dose curve; in most records, active means well fitted inhibition curve with a large enough effect in the repeat runs; inconclusive means weak or mixed curves, or effect the other way; inactive means no such curve, though single readings can be large or run the other way.
# Target: Nuclear receptor subfamily 1 group I member 3 (Homo sapiens) (UniProt Q14994)
# Sequence (Q14994 whole entry, looked up): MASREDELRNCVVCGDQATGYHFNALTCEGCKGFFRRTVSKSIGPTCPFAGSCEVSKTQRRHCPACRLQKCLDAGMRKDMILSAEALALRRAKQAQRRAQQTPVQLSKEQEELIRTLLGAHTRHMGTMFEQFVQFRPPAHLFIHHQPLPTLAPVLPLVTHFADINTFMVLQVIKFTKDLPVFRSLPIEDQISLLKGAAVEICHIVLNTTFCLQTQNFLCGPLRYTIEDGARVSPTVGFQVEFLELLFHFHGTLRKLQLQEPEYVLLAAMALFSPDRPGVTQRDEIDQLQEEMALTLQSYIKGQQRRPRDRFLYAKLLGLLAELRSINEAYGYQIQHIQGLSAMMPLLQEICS
# Experiment: qHTS assay to identify small molecule antagonists of the constitutive androstane receptor (CAR) signaling pathway (AID 1224838);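 further: HepG2 cells stably expressing hCAR with CYP2B6 luciferase reporter stimulated by CITCO; nearly all actives have a fitted effect of over 40% in size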
# Conditions: HepG2-CYP2B6-hCAR luciferase, CITCO-stimulated, 24 h; series mostly up to 92.4 µM; activity, negative = inhibition: at the top concentration
# Source text: U.S. Tox21 Program National Center for Advancing Translational Sciences [NCATS] NIH Chemical Genomics Center [NCGC] U.S. Environmental Protection Agency [EPA] National Institutes of Environmental Health Sciences [NIEHS] National Toxicology Program [NTP] U.S. Food and Drug Administration [FDA] Tox21 Assay Overview: The constitutive androstane receptor (CAR) is a nuclear receptor which regulates multiple drug metabolizing enzymes (DMEs) and transporters. Activating CAR will generally increase the transcription and subsequent translation of CYP2B6 and CYP3A4. These two DMEs represent about 50% of the drug metabolizing potential in the body. When CAR is deactivated, the metabolizing potential in the body will decrease, subsequently increasing the toxicity in the body or lowering the therapeutic potential of a pro-drug. Recently, there have also been studies performed indicating CARs role in energy metabolism and cancer therapy. Therefore, inhibiting CARs activity could have a potential effect on diabetes and cancer. Identifying environmental toxins and compounds which modulate CAR, through the use of the Tox21 10K compound collection, will be an important step in determining the toxicity and potential therapeutic effects these factors will have on the human body.
# Tox21 Assay Protocol Summary: A double-stable (hCAR and CYP2B6-2.2kb) transfected cell line, derived from human hepatoma (HepG2) cells, was utilized for the duration of the quantitative high-throughput screens. The HepG2-CYP2B6-hCAR cells suspended in DMEM culture medium supplemented with 10% FBS, 5 ug/mL blasticidin, 0.5 mg/mL geneticin, 100 U/mL penicillin and 100 ug/mL streptomycin were dispensed at 2500 cells/4 uL/well in 1536-well white solid bottom plates using a Multidrop Combi. After the assay plates were incubated at 37 C/5% CO2 for 4 hrs, 23 nL of compounds at 15 concentrations (from 5-48 columns) or positive control (from 1 to 4 columns) were transferred to the assay plates using a Pintool station. One uL of CITCO, was added using a Flying Reagent Dispenser to generate a final concentration of 50 nM CITCO inside each well. After a 24 hr incubation period at 37 C/5% CO2, four uL of ONE-Glo reagent was added into the assay plates using a Flying Reagent Dispenser. After a 30 min incubation period at room temperature, the luminescence intensity in the assay plates was measured using a ViewLux plate reader.
# Potency means the concentration at half of the fitted maximal effect.
Structure (SMILES),Potency,"activity, negative = inhibition"
CCC(O)OCCCOC (stereo not given),inactive,
CCCCC(CC)CO (stereo not given),inactive,
C[C@H]1C[C@H]2[C@@H]3CCC4=CC(=O)C=C[C@]4(C)[C@@]3(F)[C@@H](O)C[C@]2(C)[C@@]1(O)C(=O)CO,inactive,
CN(C)CCC(c1ccccc1)c1ccccn1 (stereo not given),inactive,
c1ccc(OCCOc2ccccc2)cc1,inactive,
C=C(C)C(=O)OCCOCCOCCOC(=O)C(=C)C,inactive,
Cc1cccnc1,inactive,
CCCCCC1=CCCC1=O,inactive,
CC(C)c1ccc(S(=O)(=O)O)cc1,inactive,
COc1ccc(NC(C)=O)cc1N,inactive,
CCN(CC)c1ccc(C(=O)c2ccccc2C(=O)O)c(O)c1,inactive,
Cc1occc(=O)c1O,inactive and 50.9 µM (active),
CCCCCC(N)=O,inactive,
ON=C1CCCCC1,inactive,
O=C(O)CCCCCCCCCCC(=O)O,inactive and 1 nM (active),
O=c1[nH]c(=O)n([C@H]2CCCO2)cc1F,inactive,
OCC(CO)(CBr)CBr,inactive,
CC(=O)CC(=O)Nc1ccccc1C,inactive,
C/C=C1/CC2C=CC1C2 (stereo not given),inactive,
O=C=NCCCCCCN=C=O,23.8 µM (active) and inactive,

Structure (SMILES),Potency,"activity, negative = inhibition"
O=c1[nH]nnc2ccccc12,inactive,
CCCCCCCCCCCCc1ccccc1,inactive,
c1ccc2c(c1)ccc1ccccc12,inactive,
COc1ccc2cc([C@H](C)C(=O)O)ccc2c1,inactive,
COS(C)(=O)=O,inactive,
CC1=C(C)S(=O)(=O)CCS1(=O)=O,inactive,
CCCCC(CC)COC(=O)CCCCC(=O)OCC(CC)CCCC (stereo not given),inactive,
O=[N+]([O-])c1ccc(/C=C/c2ccc([N+](=O)[O-])cc2S(=O)(=O)O)c(S(=O)(=O)O)c1,inactive,
COc1ccc(Cl)cc1C(=O)NCCc1ccc(S(=O)(=O)NC(=O)NC2CCCCC2)cc1,inactive,
CC1=CC(=O)NS(=O)(=O)O1,48.7 µM (active) and inactive,
O=C(O)c1ccccc1C(c1ccc(O)cc1)c1ccc(O)cc1,,-28.3% (inactive)
COCCCOc1ccnc(CS(=O)c2nc3ccccc3[nH]2)c1C (stereo not given),inactive,
Cc1ccc(N(C)C)cc1,inactive,
CC(=O)OCC(=O)[C@@]12N=C(C)O[C@@H]1C[C@H]1[C@@H]3CCC4=CC(=O)C=C[C@]4(C)[C@H]3[C@@H](O)C[C@@]12C,inactive,
C#CCN(C)Cc1ccccc1,inactive,
O=C(OCCOCCOC(=O)c1ccccc1)c1ccccc1,inactive,
CCCCCCCCCCCCOCCO,inactive,
CCCC(C)=O,inactive,
O=c1[nH]c(=O)n([C@H]2C[C@H](O)[C@@H](CO)O2)cc1Br,inactive,
CC1CCC(C(C)C)C(O)C1 (stereo not given),inactive,
